Bioassay records deposited in PubChem BioAssay by National Center for Advancing Translational Sciences (NCATS).
Compounds with a hit are over-represented: about 2.7% of the library has one in this group of screens.
S2 tox = viability counter-screen for ATXN expression inhibitors; actives 0.49% (n = 400,000); S2 cells (HEK-293 line with an ATXN2-luciferase reporter) viability, CellTiter-Fluor protease fluorescence, 24 h; Potency, µM (doses to about 56.7 µM), hits mostly cytotoxic; note: nearly all actives have a fitted effect of over 40% in size
TGFb inhibitor = inhibitors of TGF-b signaling | HepG2 CAGA-GFP TGF-b/SMAD3 reporter, GFP fluorescence, 18 h; TGF-beta stimulated, 500 pg/mL final | actives 1.2% (n = 410,000) | Potency, µM (titrated, usually from 46.1 µM), for the others: at the highest dose activity, negative = inhibition, usual class: inhibitors; note: % is set by controls: 0 for no effect and ±100 for the full control effect; nearly all actives have a fitted effect of over 65% in size
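Inhibition was scored as loss of TGF-beta-induced (500 pg/mL final, 18 hours, 37 degrees C) GFP in HEPG2 cells carrying a CAGA-GFP reporter, in DMEM with 1% FBS. Well GFP was summed per cell; Activity was normalised to unstimulated and stimulated DMSO wells, then concentration-response fitting.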
ATXN2 expr inh = reduces ATXN2 reporter expression in HEK-293 cells | HEK-293 ATXN2-luciferase reporter, luminescence, 24 h | Potency, µM (highest dose often 57 µM), inactives show top-dose activity change, negative = inhibition, most hits filed as inhibitors | actives 0.72% (n = 360,000) | AID 1745845; note: % is set by controls: 0 for no effect and ±100 for the full control effect; nearly all actives have a fitted effect of over 55% in size
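qHTS (up to 57 uM final) was run with 24 h compound exposure of reporter cells at 37 °C. Each well was multiplexed: SteadyGlo luminescence measured ATXN2-luciferase expression after a fluorogenic Gly-Phe-AFC viability readout (25 uM final).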
12-LOX inh = blocks human arachidonate 12S-lipoxygenase; P18054; purified 12hLO, xylenol orange hydroperoxide absorbance; Potency, µM (highest dose often 108 µM), for the others: at the highest dose activity change, negative = inhibition, hits mostly inhibitors; actives 1.1% (n = 580,000); AID 1671190; note: % is set by controls: 0 for no effect and ±100 for the full control effect
Target sequence (P18054 whole entry, looked up): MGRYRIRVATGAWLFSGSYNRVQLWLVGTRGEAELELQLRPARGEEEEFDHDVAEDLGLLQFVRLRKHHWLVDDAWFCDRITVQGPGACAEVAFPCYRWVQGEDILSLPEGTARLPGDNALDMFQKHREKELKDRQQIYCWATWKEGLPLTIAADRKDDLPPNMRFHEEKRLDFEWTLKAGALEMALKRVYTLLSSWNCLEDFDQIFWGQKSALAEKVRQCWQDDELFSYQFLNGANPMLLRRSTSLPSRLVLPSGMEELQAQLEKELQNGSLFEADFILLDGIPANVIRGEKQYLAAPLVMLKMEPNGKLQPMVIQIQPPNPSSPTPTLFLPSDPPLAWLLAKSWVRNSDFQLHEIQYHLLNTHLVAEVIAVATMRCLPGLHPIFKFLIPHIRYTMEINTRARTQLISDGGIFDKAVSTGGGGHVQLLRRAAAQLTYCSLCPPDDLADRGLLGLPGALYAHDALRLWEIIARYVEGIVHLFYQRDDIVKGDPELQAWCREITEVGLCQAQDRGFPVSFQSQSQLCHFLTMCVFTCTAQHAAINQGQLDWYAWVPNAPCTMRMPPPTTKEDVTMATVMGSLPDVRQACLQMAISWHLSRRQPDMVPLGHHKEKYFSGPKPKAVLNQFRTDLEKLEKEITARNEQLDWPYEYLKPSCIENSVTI
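Hydroperoxide product was detected by ferrous iron/xylenol orange as the 573 to 405 nm absorbance ratio. Arachidonic acid at 40 uM (final) was turned over for 30 min at room temperature by 150 nM human 12hLO, pH 7.0 Hepes buffer, after 15 min compound preincubation.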
HepG2 tox = kills HepG2 cells in TGF-b inhibitor counter-screen; AID 588856; actives 0.76% (n = 410,000); HepG2 CAGA-GFP viability, ATP luminescence, 18 h; Potency, µM (top dose mostly 46.1 µM), without a hit: top-dose activity change, negative = cytotoxicity, most hits filed as cytotoxic
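HepG2 CAGA-GFP cells (1000/well, DMEM with 1% FBS) received compound, then TGF-beta at 500 pg/mL final, and were incubated 18 hours at 37 degrees C. Viability was read by CellTiter-Glo luminescence. Media-only wells were set as complete cell-killing and DMSO as no toxicity.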
* marks the source's active call; other numbers are inactive results; i = inactive; u = inconclusive; x = no result shown; [ ] = dose if it differs, or a comment. Calls come from the whole dose curve; as a rule, active = well fitted curve in the direction sought with a large enough effect; inconclusive = small, poorly fitted or top-dose-only effect, or another doubt; inactive = no such curve, though single readings can be large; an effect the other way counts as inactive or inconclusive. Potency is the fitted concentration of half-maximal effect.

SMILES	S2 tox	TGFb inhibitor	ATXN2 expr inh	12-LOX inh	HepG2 tox
COc1cccc(-n2nnnc2S(C)(=O)=O)c1	28µM*	u	u	x	-101%
CN1CCC(NCCC(c2ccc(F)cc2)c2ccc(Cl)cc2)CC1 (configuration not stated)	x	u	25µM*	0%	16µM*
O=C(NC(NC(=O)c1ccccc1)c1ccc(Cl)cc1)c1ccccc1	x	x	x	4%	x
CC(C(=O)N1CCCCC1)N1CCN(S(=O)(=O)c2ccc(Cl)cc2)CC1 (configuration not stated)	i	-1%	-9%	1µM*	14%
Cc1ccc2c(c1)Oc1ccc([N+](=O)[O-])cc1C(=O)N2	i	13%	-24%	u	1%
COc1cc(CNCCCN2CCOCC2)cc(Br)c1OCc1ccc(Cl)cc1	x	u	21µM*	u	-117%
NC(=O)CC(NC(=O)Cc1ccc(Cl)cc1)c1ccc(N2CCN(c3ccccn3)CC2)c([N+](=O)[O-])c1 (configuration not stated)	i	-19%	0%	-8%	-4%
CN1CCN(c2ccc(NC(=S)NC(=O)c3cccc4ccccc34)cc2)CC1	u	u	x	28µM*	-59%
CC(O)(c1cccc(F)c1)c1nc(-c2cccc(C(F)(F)F)c2)cs1 (configuration not stated)	u	u	u	u	16µM*
Cc1cccc(OCc2nnc(SCC(=O)Nc3ccc(C)cc3C)o2)c1	i	10%	-5%	35µM*	-4%
CCOc1ccc(/C=C/C2=Cc3c(sc(NC(=O)CSc4n[nH]c(N)n4)c3C#N)C(C)(C)C2)cc1	x	-16%	u	u	20µM*
C[C@H](NCc1ccc(OCc2cccc(F)c2)cc1)C(N)=O	x	x	19µM*	-25%[57.4 µM]	x
CN(C)c1ccc(/C=C2\CCc3ccccc32)cc1	x	0%	x	x	-27%
O=C(O)/C=C/c1cccc(Cl)c1	x	x	x	0%	x
CC(=O)Nc1ccc2cc3ccc(NC(C)=O)cc3nc2c1	x	57%	7%	-2%	13µM*
CCc1ccc(OCC(=O)NC(NC(=S)Nc2ccccc2C)C(Cl)(Cl)Cl)cc1 (configuration not stated)	u	u	u	-3%	-102%
Cc1ccc(C(=O)O)cc1NC(=S)NC(=O)Cc1ccccc1	i	-15%	5%	u	-12%
CCN1CCN(Cc2ccc(NC(=O)c3cc(NC(=O)c4ccno4)cc(OC)c3)cc2C(F)(F)F)CC1	u	u	u	u	-50%
O=C1CCCC/C1=C/Nc1cccc(C(F)(F)F)c1	i	-1%	14%	-13%	-9%
O=C(Nc1ccccc1C(=O)N1CCN(c2ccccc2)CC1)C1CC(=O)N(c2ccc(F)cc2)C1 (configuration not stated)	x	x	x	-6%	x
COc1ccccc1NC(=O)c1nn(-c2ccc(C)cc2)ccc1=O	x	x	x	-17%	x
CCOC(=O)c1cnc(Nc2ccc(F)cc2F)c2ccccc12	x	x	x	-1%	x
O=C(CCS(=O)(=O)c1nc(-c2cccs2)cc(C(F)(F)F)n1)Nc1ccc(Br)cc1	x	5.6µM*	x	1%	10µM*
COc1ccc(C2c3[nH]c4ccc(OC)cc4c3CCN2C(=O)Nc2ccccc2)cc1 (configuration not stated)	u	8.9µM*	-23%	-13%	-23%
Cc1[nH]c2ccccc2c(=O)c1C(=O)/C=C/c1ccccc1	14µM*	u	11µM*	-16%	-50%
SMILES	S2 tox	TGFb inhibitor	ATXN2 expr inh	12-LOX inh	HepG2 tox
O=C(NC(c1ccc(F)cc1)c1ccc2ccccc2n1)C1CCN(CCOc2ccc(Cl)cc2)CC1 (configuration not stated)	14µM*	16µM*	u	u	-94%
COc1ccc(C(=O)NC(c2ccc(OC)c(OC)c2)c2cc(Cl)c3cccnc3c2O)cc1 (configuration not stated)	x	-1%	x	x	-2%
CN(C)S(=O)(=O)c1ccc(N2CCOCC2)c(C(=O)N2CCCc3ccccc32)c1	x	x	x	-2%	x
O=C(CCc1ccccc1)NC(c1cccs1)c1cc(Cl)c2cccnc2c1O (configuration not stated)	x	u	13µM*	-6%	-1%
COc1ccc(C(=O)/C=C/C(=O)N(Cc2ccccc2)C(C(=O)NC2CCCCC2)c2ccncc2)c(O)c1 (configuration not stated)	u	u	-21%	17%	8%
O=C1OCCC1Sc1nnc(-c2ccc(Cl)cc2Cl)o1 (configuration not stated)	i	u	6.3µM*	-14%	-34%
CC(=O)c1c(C(C)=O)c(C)n(-c2cccc([N+](=O)[O-])c2)c1C	i	12%	-8%	1%	-18%
O=C(NC(=S)NCCC1=CCCCC1)c1cccs1	x	x	x	11µM*	x
Cc1ccccc1-c1nc2cc(NC(=O)/C=C/c3ccco3)ccc2o1	x	x	x	25µM*	x
O=C(Nc1ccc(Cl)cc1)N1CCC2(C1)C(=O)N(CCc1ccccc1)c1ccccc12 (configuration not stated)	x	x	x	33%	x
O=C(Nc1ccc(Cc2ccncc2)cc1)c1cccc([N+](=O)[O-])c1	u	u	x	-13%	-23%
CO[C@H]1C(=O)N(C(C)C)[C@H]1C1CCN(Cc2cccc(C#N)c2)CC1	x	x	x	-8%	x
COc1ccc(OC)c(CCNC(=O)c2cc3c(-c4ccccc4F)nn(C)c3s2)c1	u	u	25µM*	-16%	-41%
Cc1c(-c2ccc(O)cc2)nn(-c2ccc(O)cc2)c1-c1ccc(OCCN2CCCCC2)cc1	x	x	x	20µM*	x
O=C(COc1ncnc2ccc(Br)cc12)Nc1cccc(F)c1	x	x	x	-35%	x
O=C(NCCNCCO)C1(C(F)(F)F)CC(CCc2ccccc2)CCCO1 (configuration not stated)	x	4µM*	x	x	-22%
COc1ccc(C(=O)N2CCc3ccc(C(=O)Nc4ccc5c(c4)OCCO5)cc32)cc1	x	x	x	31%	x
C#CC[N+](C)(CC#CC=C)Cc1ccccc1 (configuration not stated)	x	x	x	17%	x
CC(C)CC(=O)C1=C(O)C(=O)N(Cc2ccccc2)C1c1ccccc1 (configuration not stated)	i	-2%	x	-20%	-1%
COc1ccc(NC(=O)C(c2ccccc2)n2c(=O)c(-c3ccco3)nc3ccccc32)cc1 (configuration not stated)	x	x	x	-20%	x
O=C(O)CSCC(=O)Nc1ccc(C2CCCCC2)cc1	i	-4%	2.2µM*	30%	-84%
CCCCCCCN(C(=O)CCl)c1cccc(C)c1	x	u	25µM*	-24%	-28%
CC(c1ccc(S(N)(=O)=O)cc1)N(C)C(=O)CCc1ncc(-c2ccccc2Cl)o1 (configuration not stated)	x	x	x	9%	x
COc1ccc(C2C(C(=O)c3ccc(C)o3)=C(O)C(=O)N2Cc2cccnc2)cc1OC (configuration not stated)	i	6%	21%	25µM*	4%
